# The full list was thinned out, with hits kept by preference.
# Dicer processing: human Dicer pre-microRNA cleavage inhibition; Q9UPY3; cat-ELCCA pre-miR-21 Dicer processing, chemiluminescence; hits give high values; z-score at 25 µM; actives 6% (n = 47,000); in the data active = z-score above about 3, passing the limit was not always enough;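 note: plate controls were vehicle for no effect and no enzyme for full effect; higher signal means more uncleaved substrate so more Dicer inhibition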
# * marks the source's active call; other numbers are inactive results.
SMILES,Dicer processing
COc1ccc(OCC(O)CNS(=O)(=O)c2ccc(-c3ccccn3)s2)cc1 (stereo unspecified),-1.3
CC12N=NCC1C(=O)N(c1ccccc1F)C2=O (stereo unspecified),1.7
COc1cccc2c1OC(c1cccnc1)N1N=C(c3cc(Cl)ccc3O)CC21 (stereo unspecified),1.1
Cc1cc(C)nc(SCC(=O)Nc2sc3c(c2C#N)CCCC3)n1,0.45
Cc1ccc(-n2nnnc2-c2c[nH]c3ccc(C)cc23)cc1,-0.48
COC(=O)CN(C#N)c1nc(C)cc(C)n1,6.7*
CCOC(=O)CSC1=C(C#N)C(c2ccc(C(C)C)cc2)CC(=O)N1 (stereo unspecified),0.12
N#CCCCSc1ncccc1C(=O)O,-0.75
Cc1cc(C)c(C(=O)CC2(O)C(=O)Nc3ccc(C)cc32)c(C)c1 (stereo unspecified),1.2
Nc1c(C(=O)Nc2ccccc2)oc2ccccc12,5.4*
Nc1nc(-c2ccc(Br)cc2)cc(C(F)(F)F)n1,0.66
CCOC(=O)c1c(C)csc1NC(=O)/C(C#N)=C/c1ccc(O)cc1,0.68
Cc1ccc(/C(O)=C2\C(=O)C(=O)N(CCCN3CCOCC3)C2c2ccc(F)cc2)cc1 (stereo unspecified),-0.14
COc1ccc(C(=O)COc2cc(=O)oc3ccccc23)cc1,10
CCOC(=O)c1cnc(C(F)(F)F)nc1Nc1ccccc1,-1.3
Cc1ccc(S(=O)(=O)Nc2ccc(O)c3ncccc23)cc1,15*
CC(C)CNC(=O)Cn1nc(C(F)(F)F)c2c1CCCC2,1.1
O=C(Nc1ccc(F)cc1F)c1ccc([N+](=O)[O-])o1,0.72
CCCCOc1ccc(N2C(=O)C3CC(C)=C(C)CC3C2=O)cc1 (stereo unspecified),0.63
COc1ccc(-c2noc(-c3cccs3)n2)cc1,3.9*
C#CCSC1=N/C(=C/N(C)C)C(=O)N1,9
CC(=O)/C(N=Nc1cc(F)c(Br)cc1F)=C(\C)O,1.5
Cc1cc(C)nc(N2CCC(NC3CC(=O)N(c4ccc(F)cc4)C3=O)CC2)n1 (stereo unspecified),0.35
Cc1c(Cc2c(F)cccc2Cl)c(=O)oc2cc(O)ccc12,-0.21
C/C(=N\OC(=O)c1ccc(C(C)(C)C)cc1)c1ccc(F)c(F)c1,-0.02
SMILES,Dicer processing
COc1ccc(C(=O)Cn2c3ccccc3n3nc(-c4ccco4)nc23)cc1,1.4
C=C(C)c1cccc(C(C)(C)NC(=O)NCc2ccc(Cl)cc2)c1,0.35
CCCCOC(=O)C1=C(C)NC2=C(C(=O)CC(C)(C)C2)C1c1cccc(Cl)c1 (stereo unspecified),-0.58
CCN(C(=O)c1cccc(OC)c1)c1cccc2ccccc12,1.2
CSC1=N/C(=C\N(C)C)C(=O)N1CCOc1ccc(Cl)cc1,3.3*
Cc1ccc(S(=O)(=O)C(CC(=O)c2ccco2)c2ccc(Cl)cc2)cc1 (stereo unspecified),2.3
O=C(CC1(O)C(=O)Nc2ccccc21)c1ccc2ccccc2c1 (stereo unspecified),4.4*
COc1ccc([N+](=O)[O-])c(OC)c1C(=O)NCC1CC1,4.9*
S=C(Nc1ccc(C2CCCCC2)cc1)N1CCSCC1,-2.2
CN1CCN(c2c3c(c(C#N)c4nc5ccccc5n24)CCC3)CC1,-0.21
COc1ccc(OC)c(-c2noc(CSc3nc4ccccc4[nH]3)n2)c1,0.06
O=C(Nc1ccc(-c2nc3c(ccc4ccccc43)o2)cc1)c1ccc([N+](=O)[O-])o1,2.3
CC(NC(=O)OC(C)(C)C)C(=O)NCc1ccccc1 (stereo unspecified),-0.32
Cc1ccc(C)c(COc2ccc(C)nc2[N+](=O)[O-])c1,0.37
COc1cc(OC)cc(C(C)(C)OC(=O)NCCC(=O)O)c1,-1
Cc1c(O)nc(SCC(=O)N2CCc3ccccc32)n(-c2ccccc2)c1=O,0.01
CCOc1cc(C2c3c(oc4ccccc4c3=O)C(=O)N2c2ccc(C)cn2)ccc1O (stereo unspecified),4.7*
O=C(Nc1ccc(Br)cc1)c1cnn2c1NC(c1cccs1)CC2C(F)(F)F (stereo unspecified),3.2*
CCc1ccc(CN2CCC(N3CCN(CCO)CC3)CC2)cc1,0.59
COC(=O)CSC1=C(C#N)C(=O)NC(c2ccc(OC)cc2)S1 (stereo unspecified),1.5
CC1(C)CC(=O)C(N=Nc2ccccc2C(F)(F)F)=C(O)C1,0.12
N=C1C(c2nc3ccccc3s2)=C(O)CN1Cc1ccccc1,0.75
CCNc1nc(SCC(=O)OCC)nc2sc3c(c12)CCC(C)C3 (stereo unspecified),-1.1
COc1ccc(-c2cc(C(F)(F)F)n3nc(N)nc3n2)cc1OC,5.5*
CN1C(=O)c2cccc3c(S(=O)(=O)NCCCC(=O)O)ccc1c23,0.78
SMILES,Dicer processing
Cc1cc(C)c2c(C)nn(-c3ccc(C)c(C)c3)c2n1,-3.5
Cc1ccc(NC(=S)Nc2ccccc2C)c(C)c1,2.5
O=C(Cn1nc(C(F)(F)F)c2c1CCCC2)N1CCCc2ccccc21,0.09
Cc1ccc(C)n1-c1sc2c(c1C(=O)NNC(=O)c1ccc(Cl)cc1)CCCC2,-0.47
FC(F)(F)C1=CC(c2ccccc2)=NCCN1,3.1*
Cc1ccc(S(=O)(=O)Oc2c(-c3ccccc3)c(=O)n(C)c3ccccc23)cc1,-1.1
COc1ccc(CC(=O)c2c(O)cc(O)cc2O)cc1,2
Cc1ccc(S(=O)(=O)Nc2cc(C)c(Br)cc2NS(=O)(=O)c2ccc(C)cc2)cc1,7.2
CCCN1CN=C(Nc2nc(C)c3cc(C)ccc3n2)NC1,0.56
CCCCc1ccc(N=CNO)c(C)c1,4*
O=C1Nc2ccccc2/C1=C/c1cccn1-c1ccc(OC(F)(F)F)cc1,0.47
C/C(=N\Nc1c(Cl)cc(Cl)cc1Cl)c1oc(C)nc1C,3.2*
Fc1ccc(-c2nnn(Cc3cccc(F)c3)n2)cc1,-0.05
CC1(C)CC(=O)C2=C(C1)OC1=C(C2)C(=O)CC(C)(C)C1,0.85
CCCOC(=O)C1C2C=CC3(CN(c4ccc(Cl)cc4)C(=O)C13)O2 (stereo unspecified),0.23
OC1CCN(CC(O)COc2ccc(Cl)c(Cl)c2)CC1 (stereo unspecified),-0.59
O=C(OCCS(=O)(=O)c1ccc(Cl)cn1)c1cccc(Cl)c1,-0.34
Fc1ccc(CN2CCCN(c3ncnc4scc(-c5ccccc5)c34)CC2)cc1,-1.4
C=CCOC(=O)c1sc(N2C(=O)c3oc4ccc(C)cc4c(=O)c3C2c2ccc(O)cc2)nc1C (stereo unspecified),3.3*
COc1ccc(N2C(=O)C3CC=CC(C)C3C2=O)cc1 (stereo unspecified),5.5*
CCOC(=O)NNC(=S)Nc1cccc(C(F)(F)F)c1,-0.65
CCn1c(SCc2nc(-c3ccc(Br)cc3)no2)nnc1-c1ccco1,2.6
COc1ccc(C2CC(c3cc(Cl)ccc3O)=NN2)cc1OC (stereo unspecified),4.4*
Cc1nnc(SCC(=O)c2c[nH]c3ccccc23)n1-c1ccccc1,4.3*
O=C1CC(c2ccccc2)Sc2nc(-c3cccc4ccccc34)nn21 (stereo unspecified),0.94
CC(C)CCn1c(NCc2ccco2)nc2c1c(=O)[nH]c(=O)n2C,3.6*
CCCOc1ccc(N2C(=O)CC(SCCN)C2=O)cc1 (stereo unspecified),-0.11
CCCCCOc1ccc(C2c3c(oc4ccccc4c3=O)C(=O)N2c2nccs2)cc1OC (stereo unspecified),-1.6
O=C1C2ON(c3ccccc3)C(c3ccc(F)cc3)C2C(=O)N1Cc1ccccc1 (stereo unspecified),0.11
Cc1cc(C)c2[nH]cc(C(=O)O)c(=O)c2c1,-0.19
